This passage reports AC50 and outcome results from PubChem BioAssay (EPA / NIEHS).

What is called AC50 is the concentration giving half of the maximal activity seen.

Experiment [1] is described as follows: CCTE_Harrill_HTTr_Apoptosis_PRF_DMEM_24hr: (Pilot) CCTE's 24-hour Apoptosis Assessment for the High-Throughput Transcriptomics (HTTr) Platform, in MCF-7 cells cultured in phenol red-free DMEM + 10% charcoal-stripped fetal bovine serum, Harrill Lab (AID 2283986). In outline: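 Eight concentrations tested for 24 h on MCF-7 grown in charcoal-stripped serum, phenol red-free DMEM. High content imaging of CellEvent Caspase 3/7 Green signal gives apoptosis read-out, fitted both ways relative to DMSO.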

The subject of another experiment is DIO1 (gene 1733). The experiment can be described thus: CCTE_GLTED_hDIO1: CCTE's human Deiodinase 1 (DIO1) Inhibition Assay, Great Lakes Toxicology and Ecology Division (GLTED) Lab (AID 2283987; active means hit-call score of the fitted dose curve at least 0.9, where 1 is the maximum;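 further: isolated human DIO1 enzyme in a cell-free setup rather than cells; enzyme activity read as free iodide liberated from substrate via Sandell-Kolthoff colorimetry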). In outline: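 Cell-free human DIO1 enzyme was incubated with test chemical for 3 h, and iodide released from substrate was measured by Sandell-Kolthoff absorbance. Loss of signal versus DMSO baseline indicated inhibition; plates were run in triplicate.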

Experiment [2] can be described thus: CCTE_Simmons_MITO_basal_resp_rate: CCTE's HepG2 Seahorse XF Respirometric Screening Assay at Basal Respiratory State, Simmons Lab (AID 2284001). The following applies: actives raise or lower the signal. In outline:
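Basal-phase OCR in HepG2 cells, read at 6-min intervals across a 72-min run, with test compound injected at 125 nM–100 uM final (7 points). Fitted both directions against DMSO; three biological replicates per concentration.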

A short description of experiment [3]: CCTE_Simmons_MITO_max_resp_rate: CCTE's HepG2 Seahorse XF Respirometric Screening Assay at Maximal Respiratory State [uncoupled], Simmons Lab (AID 2284002). The note with it: actives raise or lower the signal. In outline:
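HepG2 oxygen consumption was read on a Seahorse XF96 after FCCP uncoupler injection, following test compound injection; 7 concentrations, 125 nM–100 uM final, three biological replicates. Bidirectional fitting against DMSO vehicle baseline.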

Experiment [4] is described as follows: CCTE_Simmons_MITO_viability: CellTiter-Glo Viability Assessment for CCTE's HepG2 Seahorse XF Respirometric Screening Assay [post-hoc], Simmons Lab (AID 2284007; active means hit-call score of the fitted dose curve at least 0.9, where 1 is the maximum). In outline: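 Luciferase-coupled ATP luminescence, single endpoint. HepG2, post-respirometry. Compound 125 nM–100 uM final, 7 conc., 90 min. n=3 biological, technical singles. DMSO vehicle/baseline; dichlone 10 nM–100 uM, 8 conc., as positive control.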

Experiment [5] can be described thus: CCTE_Shafer_MEA_acute_spike_number: CCTE's Neural Acute Assay for Total Number of Spikes, Shafer Lab (AID 2284008).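 On AC50: curve fitted for decrease in spike count so AC50 reflects inhibitors.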 An outline of the steps: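 Primary rat cortical neurons on 16-electrode MEA wells; on DIV 13 or 15, 40-min baseline then 40-min recording with compound (0.03-40 uM) at 37 C. Spikes detected at 8x rms noise; percent change versus baseline, DMSO as negative control.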

Experiment [6] is described as follows: CCTE_Shafer_MEA_acute_firing_rate_mean: CCTE's Neural Acute Assay for Mean Firing Rate, Shafer Lab (AID 2284009).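 Further: analyzed for loss of signal so actives lower firing rate relative to DMSO.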 In outline: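 Primary rat cortical neurons on 16-electrode MEA wells were exposed on DIV 13 or 15 to compound (0.03-40 uM). Spike counts per recording time, averaged over electrodes, were compared between 40-min baseline and 40-min post-exposure recordings as percent change.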

Experiment [7] is described as follows: CCTE_Harrill_HTTr_Viability_MCF7: CCTE's 6-hour Cell Viability Assessment for the High-Throughput Transcriptomics (HTTr) Platform, in MCF-7 cells cultured in DMEM + 10% fetal bovine serum, Harrill Lab (AID 2284010). In outline: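 PI exclusion, high-content imaging; 8-pt dilution series, 6 h exposure; bidirectional fit vs DMSO (neg. ctrl/baseline); gain of signal = loss of membrane integrity.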

Experiment [8] in a line: CCTE_Harrill_HTTr_Apoptosis_MCF7: CCTE's 6-hour Apoptosis Assessment for the High-Throughput Transcriptomics (HTTr) Platform, in MCF-7 cells cultured in DMEM + 10% fetal bovine serum, Harrill Lab (AID 2284011). An outline of the steps:
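MCF-7 cells in DMEM + 10% fetal bovine serum were exposed to chemicals for 6 hours over an eight-point dilution series. Caspase-3/7 activation was imaged by high content imaging with CellEvent Caspase 3/7 Green; bidirectional fitting used DMSO as baseline.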

Experiment [9] in a line: CCTE_Harrill_HTTr_CellCount_MCF7: CCTE's Cell Proliferation Assessment for the High-Throughput Transcriptomics (HTTr) Platform, Harrill Lab (AID 2284012; active means hit-call score of the fitted dose curve at least 0.9, where 1 is the maximum;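 further: count of Hoechst-stained nuclei per well by high-content imaging in MCF-7 cells; cells exposed to compound for six hours; intended direction is loss of nuclei count meaning fewer cells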). An outline of the steps:
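Readout: Hoechst nuclear count by high-content imaging. MCF-7, 8-point dilution series, 6 h exposure. Bidirectional fit vs DMSO baseline.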

Experiment [10] in a line: CCTE_Shafer_MEA_acute_burst_number: CCTE's Neural Acute Assay for Single-Electrode Bursts, Shafer Lab (AID 2284013). In outline: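 Primary rat cortical neurons on 16-electrode MEA wells, DIV 13 or 15, exposed to compound (0.03-40 uM; ≥3 wells); 40-min recordings at 37 C before and after treatment. Burst count expressed as percent change from baseline, DMSO as negative control.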

Experiment [11] in a line: CCTE_Shafer_MEA_acute_burst_duration_mean: CCTE's Neural Acute Assay for Mean Burst Duration, Shafer Lab (AID 2284014).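 Further: hits are decreases in mean burst duration relative to DMSO controls.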 In outline: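 Mean burst duration was compared between a 40 min baseline and a 40 min recording in the presence of compound (0.03-40 uM, 37 C), giving percent change per well. Cultures were rat cortical neurons at DIV 13 or 15; wells needed ≥10 active electrodes.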

The nature of experiment [12]: CCTE_Shafer_MEA_acute_per_burst_spike_number_mean: CCTE's Neural Acute Assay for Average Number of Spikes Per Burst, Shafer Lab (AID 2284015).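 Further: hits are decreases in mean spikes per burst versus baseline.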 In outline: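 Rat primary cortical neurons on 48-well MEAs (DIV 13 or 15) were treated with 0.03-40 uM compound at 37 C. Mean spikes per burst over 40 min were recorded before and after exposure and expressed as percent change from baseline, relative to DMSO.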

The nature of experiment [13]: CCTE_Shafer_MEA_acute_burst_percentage_mean: CCTE's Neural Acute Assay for Percentage of Spikes in a Burst, Shafer Lab (AID 2284017).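 On AC50: curve fitted for loss of signal so potency reflects decreased burst percentage.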 In outline:
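Primary rat cortical neurons on 48-well MEA plates, treated on DIV 13 or 15 at 0.03-40 uM. Spikes detected at 8x rms noise at 37C; percent change from 40-min baseline to 40-min post-dose recording, fitted versus DMSO.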

A short description of experiment [14]: CCTE_Shafer_MEA_acute_burst_percentage_std: CCTE's Neural Acute Assay for Standard Deviation of Burst Percentage, Shafer Lab (AID 2284018).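 Further: fitted in the negative direction so actives lower burst percentage SD.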 In outline: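 Value is percent change from baseline in the across-electrode SD of spikes-in-bursts percentage, wells with >/= 10 active electrodes. Acute 40-min exposure to 0.03-40 uM on DIV 13 or 15 rat cortical cultures, recorded at 37 C after 40-min baseline.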

A short description of experiment [15]: CCTE_Shafer_MEA_acute_per_network_burst_spike_number_mean: CCTE's Neural Acute Assay for Average Number of Spikes in a Network Burst, Shafer Lab (AID 2284019).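 On AC50: curve fitted for loss of signal so actives reduce spikes per network burst.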 In outline:
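Percent change from baseline in mean spikes per network burst, spikes detected at 8x rms noise. Each compound at 0.03-40 uM in at least three wells of rat cortical cultures, recorded 40 min before and 40 min during exposure.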

The nature of experiment [16]: CCTE_Shafer_MEA_acute_per_network_burst_spike_number_std: CCTE's Neural Acute Assay for Standard Deviation of Number of Spikes in a Network Burst, Shafer Lab (AID 2284020).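 Further: fitted for decrease in spike-number SD versus DMSO so actives lower it.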 In outline:
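Endpoint: percent change from 40 min baseline in standard deviation of spikes per network burst, after 40 min compound exposure (0.03-40 uM, 37 C). Cortical rat neurons on MEA at DIV 13 or 15; spikes detected at 8x rms noise, 300-5000 Hz band-pass.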

Experiment [17] has as its target Nucleoli Translocation, AR (gene 367) (UniProt P10275). The experiment can be described thus: UPITT_HCI_U2OS_AR_TIF2_Nucleoli_Agonist: University of Pittsburgh U2OS Androgen Receptor-Transcriptional Intermediary Factor 2 (AR-TIF2) Agonism High Content Imaging Assay for Nucleoli Translocation (AID 2283998; active means hit-call score of the fitted dose curve at least 0.9, where 1 is the maximum). An outline of the steps: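 Cells express human AR fused to red fluorescent protein and TIF2 fused to GFP. Red fluorescence in the nucleolar region was quantified by high-content imaging and fitted as gain-of-signal against a DMSO baseline. Compounds were tested at 0.195 to 50 uM final (0.5% DMSO).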

In experiment [18] the target is Ratio of Nucleoli Translocation and Cytoplasm, AR (gene 367) (UniProt P10275). The experiment can be described thus: UPITT_HCI_U2OS_AR_TIF2_Nucleoli_Cytoplasm_Ratio_Agonist: University of Pittsburgh U2OS Androgen Receptor-Transcriptional Intermediary Factor 2 (AR-TIF2) Agonism High Content Imaging Assay for Ratio of Nucleoli Translocation and Cytoplasm (AID 2284000; active means hit-call score of the fitted dose curve at least 0.9, where 1 is the maximum;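 further: hits raise the red nucleolar to cytoplasm ratio above vehicle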). An outline of the steps:
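Compounds tested at 20 uM final in primary screen (0.2% DMSO) and 0.195-50 uM final in dose-response (0.5% DMSO). Imaging of human U2OS cells bearing RFP-AR and GFP-TIF2; endpoint is nucleoli/cytoplasm red signal ratio, positive direction relative to DMSO.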

The target is the same in experiment [19]. The experiment can be described thus: UPITT_HCI_U2OS_AR_TIF2_Nucleoli_Cytoplasm_Ratio_Antagonist: University of Pittsburgh U2OS Androgen Receptor-Transcriptional Intermediary Factor 2 (AR-TIF2) Antagonism High Content Imaging Assay for Ratio of Nucleoli Translocation and Cytoplasm (AID 2283999; active means hit-call score of the fitted dose curve at least 0.9, where 1 is the maximum;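 further: antagonists lower the DHT-driven ratio of nucleolar to cytoplasmic red signal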). In outline:
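Read-out is the ratio of nucleolar to cytoplasmic AR-RFP fluorescence, imaged by high-content microscopy in U2OS cells coexpressing TIF2-GFP. Single-point 20 uM screen, triplicate confirmation, then 0.195–50 uM dose response; activity referenced to DHT baseline.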

Records with an inconclusive call do not appear. Activity calls are given as the source filed them. How the source made its calls, unless noted: active means hit-call score of the fitted dose curve at least 0.9, where 1 is the maximum; inactive means score below 0.9.

Nucleoli Translocation, AR (gene 367), sequence (P10275 whole entry, looked up, the tested form may be a part): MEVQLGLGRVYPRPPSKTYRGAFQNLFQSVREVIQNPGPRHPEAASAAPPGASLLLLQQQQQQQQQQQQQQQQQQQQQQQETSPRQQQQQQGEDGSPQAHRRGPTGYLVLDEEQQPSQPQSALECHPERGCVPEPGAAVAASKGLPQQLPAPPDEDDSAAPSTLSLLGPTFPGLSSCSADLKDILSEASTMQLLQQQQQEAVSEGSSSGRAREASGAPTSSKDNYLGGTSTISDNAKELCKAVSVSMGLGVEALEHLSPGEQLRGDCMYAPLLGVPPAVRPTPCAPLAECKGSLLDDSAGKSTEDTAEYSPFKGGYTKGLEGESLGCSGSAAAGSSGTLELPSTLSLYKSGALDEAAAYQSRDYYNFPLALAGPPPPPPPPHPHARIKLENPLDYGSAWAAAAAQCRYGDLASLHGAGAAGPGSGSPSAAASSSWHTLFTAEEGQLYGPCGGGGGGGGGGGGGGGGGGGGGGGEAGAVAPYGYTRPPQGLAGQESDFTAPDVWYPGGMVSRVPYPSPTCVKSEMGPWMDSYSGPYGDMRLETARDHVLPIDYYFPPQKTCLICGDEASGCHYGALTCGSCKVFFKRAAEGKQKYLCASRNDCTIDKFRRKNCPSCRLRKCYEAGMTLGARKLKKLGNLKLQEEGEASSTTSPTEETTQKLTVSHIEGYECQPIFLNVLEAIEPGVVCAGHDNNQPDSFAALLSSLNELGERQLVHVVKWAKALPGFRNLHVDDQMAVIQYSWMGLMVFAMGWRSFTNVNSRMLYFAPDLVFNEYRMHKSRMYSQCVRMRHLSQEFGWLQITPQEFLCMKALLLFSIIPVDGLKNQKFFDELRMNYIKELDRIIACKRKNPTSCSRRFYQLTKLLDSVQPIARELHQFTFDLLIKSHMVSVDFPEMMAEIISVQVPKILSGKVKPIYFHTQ
Ratio of Nucleoli Translocation and Cytoplasm, AR (gene 367), sequence (P10275 whole entry, looked up): as the sequence (P10275 whole entry, looked up, the tested form may be a part) above

Consider `CC(C)CCCCCCc1ccc(O)cc1`, for which the AC50 in [1] was 77.2 µM (active); with DIO1 (gene 1733), 49.4 µM (active); in [2], 50 µM (active); in experiment [3] it was 43.8 µM (active); in experiment [5], 6.02 µM (active); in experiment [6], 6.03 µM (active). The results for the concentration at half-maximal activity (AC50) in experiment [10], in experiment [13] and in [14] were 6.34 µM (active), 12.6 µM (active) and 32.5 µM (active), respectively. The result in experiment [4], in experiment [7], in experiment [8], in experiment [9], in [11] and in experiment [12] was inactive. For the same molecule, the call in [15] and in experiment [16] was inactive.
As to `CCOC(=O)COc1cc(-n2ncc(C(F)(F)F)c(C)c2=O)c(F)cc1Cl`, the molecule was called inactive in experiment [17], in experiment [18], in [7], in experiment [8] and in [9].
`c1ccc2[nH]c(-c3cscn3)nc2c1`: the result in [18], in [7], in experiment [8] and in experiment [9] was inactive.
With `CC1(C)C(C=C(Cl)Cl)C1C(=O)OCc1cccc(Oc2ccccc2)c1` (stereo not given), the outcome in [19], in experiment [18], in experiment [5], in experiment [6], in experiment [7] and in [8] was inactive. Also, the call in [10], in [11], in experiment [14], in experiment [15] and in experiment [16] was inactive. In addition, the AC50 in [13] was 20 µM (active).
For the molecule `CCCCC(CC)COC(=O)c1ccccc1C(=O)O` (stereo not given), the AC50 in experiment [2] is 3.97 µM (active). In addition, the call in experiment [3], in experiment [4], in experiment [7] and in experiment [8] was inactive.
On to `C[C@]12CC[C@@H]3c4ccc(O)cc4C[C@@H](CCCCCCCCCS(=O)CCCC(F)(F)C(F)(F)F)[C@H]3[C@@H]1CC[C@@H]2O` (stereo not given in full), for which the result in experiment [1], in experiment [17], in [18], in experiment [7] and in [8] was inactive.
`CCOC(=O)C(C)Oc1ccc(Oc2nc3ccc(Cl)cc3o2)cc1` (stereo not given): the result in [19], in experiment [7] and in experiment [8] was inactive.
`CCCOC(=O)c1ccc(C(=O)OCCC)nc1`: the molecule was called inactive in experiment [17], in [19], in [18], in [7], in experiment [8] and in [9].
With `CCCCOCCOCCOCc1cc2c(cc1CCC)OCO2`, the result in [19], in experiment [18], in [7] and in [8] was inactive.
As to `CC(=O)S[C@@H]1CC2=CC(=O)CC[C@]2(C)[C@H]2CC[C@@]3(C)[C@@H](CC[C@@]34CCC(=O)O4)[C@H]12`, the outcome in [19], in experiment [7], in experiment [8] and in [9] was inactive.
In the case of `O=C(c1ccc(O)cc1O)c1ccc(O)cc1O`, the molecule was called inactive in experiment [17], in [18], in [3], in experiment [4], in experiment [5] and in [6]. Moreover, the result in experiment [7], in experiment [8], in experiment [10], in experiment [11], in [12] and in [13] was inactive. Further, the molecule was called inactive in experiment [14], in experiment [15] and in experiment [16]. Besides, the AC50 is 2.35 µM (active) in [19] and 34.6 µM (active) in experiment [2].
Consider `N#CSCSc1nc2ccccc2s1`, for which the concentration at half-maximal activity (AC50) in [17] was 13 µM (active); in [19], 32.4 µM (active); in experiment [18], 12.8 µM (active); in [2], 15.1 µM (active); in experiment [3], 22.7 µM (active); in experiment [12], 20 µM (active). Also, the AC50 in experiment [13] is 25.5 µM (active); in [14] it was 32.7 µM (active); in [15] it was 11.6 µM (active); in [16], 20 µM (active). For the same molecule, the result in experiment [4], in experiment [5], in experiment [6], in experiment [7], in experiment [8] and in experiment [9] was inactive. Besides, the call in [10] and in experiment [11] was inactive.
